Screens: PubChem BioAssay, National Center for Advancing Translational Sciences (NCATS)
Giardia FBPA inh = blocks Giardia fructose-bisphosphate aldolase activity; 290,000 compounds, 0.71% hits; A8B2U2; purified Giardia FBPA; Potency, µM (series often up to 59.6 µM), for the others: top-dose activity, negative = inhibition, hits mostly inhibitors; further: potency means the concentration at half of the fitted maximal effect; nearly all actives have a fitted effect of over 55% in size
Target sequence (A8B2U2 whole entry, looked up): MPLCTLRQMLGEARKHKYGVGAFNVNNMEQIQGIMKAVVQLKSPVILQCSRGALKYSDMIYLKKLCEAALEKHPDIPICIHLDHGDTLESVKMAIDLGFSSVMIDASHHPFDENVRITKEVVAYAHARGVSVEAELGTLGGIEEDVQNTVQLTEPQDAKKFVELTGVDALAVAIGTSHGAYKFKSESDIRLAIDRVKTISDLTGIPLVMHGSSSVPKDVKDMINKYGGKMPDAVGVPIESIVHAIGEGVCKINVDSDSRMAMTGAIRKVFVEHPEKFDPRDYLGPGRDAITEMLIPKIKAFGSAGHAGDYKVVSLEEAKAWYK
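40 nM FBPA preincubated 10 min at RT with compound (up to 57.5 uM final), then substrate plus GAPDH/TPI/NAD/arsenate coupling and diaphorase/resazurin added. Fluorescence read after 20 min at RT, 525/598 nm.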
HCMV antiviral = human cytomegalovirus inhibition; HFF cells, HCMV-luciferase reporter, 72 h; hits give low values; activity change, negative = inhibition, % at 57.5 µM; 410,000 compounds, 4.5% hits; in the data active means activity change below about -60%; inconclusive means no clear call, values can overlap the other calls; inactive means above about -39%
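HFF cells seeded 16 h at 37C, treated with compounds, infected with luciferase-reporter HCMV at MOI 1 PFU/cell; luciferase read at 72 h post infection, normalized to buffer-only and Salinomycin controls.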
Pf growth 96h = P. falciparum growth inhibition at 96 hour, primary screen for plastid delayed-death inhibitors; Potency, µM (doses to about 28.7 µM), for inactives: at the top dose activity change, negative = inhibition, hits mostly inhibitors; AID 504834; 320,000 compounds, 6.9% hits; P. falciparum luciferase reporter growth, 96 h; further: potency means the concentration at half of the fitted maximal effect
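Parasite growth measured via integrated firefly luciferase reporter in P. falciparum. Infected erythrocytes at 2% hematocrit, 0.05% parasitemia final were treated 96 hours at 37 C under 5% CO2, and luminescence was read.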
Pf growth 48h = P. falciparum growth inhibition at 48 hours (one generation) | P. falciparum luciferase growth in erythrocytes, 48 h | AID 504832 | Potency, µM (top dose mostly 28.7 µM), without a hit: top-dose activity change, negative = inhibition, actives largely listed as inhibitors | 310,000 compounds, 5.9% hits; further: potency means the concentration at half of the fitted maximal effect
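Parasite viability was followed by luminescence of a genomically integrated firefly luciferase. Cultures held 0.1% parasitemia at 2% hematocrit (final), incubated under 5% CO2 at 37 C.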
Sm TGR block = S. mansoni TGR enzyme inhibition; purified TGR, DTNB reduction, TNB absorbance 405 nm; Potency, µM (top dose mostly 114 µM), for the others: top-dose activity change, negative = inhibition, most hits filed as inhibitors; Q962Y6; 360,000 compounds, 3% hits; further: potency means the concentration at half of the fitted maximal effect; nearly all actives have a fitted effect of over 60% in size
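TGR 20 nM + NADPH 100 uM (dispensed conc.), cpd preinc 15 min RT; start with NADPH (500 uM addition) then DTNB (15 mM addition). Kinetic TNB absorbance, 405 nm filter. Four-parameter Hill fit across titration.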
Numbers without * were called inactive; u = inconclusive; x = not tested or not shown; [ ] = another dose, or the depositor's remark. Most compounds without a hit are left out; they make up all but 14% or so of the library. Unless noted, the call rests on the fitted dose curve; in most records, active means well fitted curve in the direction sought with a large enough effect; inconclusive means small, poorly fitted or top-dose-only effect, or another doubt; inactive means no such curve, though single readings can be large; an effect the other way counts as inactive or inconclusive. On the % scale 0 is the no-effect control and ±100 the full control effect.

SMILES | Giardia FBPA inh | HCMV antiviral | Pf growth 96h | Pf growth 48h | Sm TGR block
Cc1nccn1CC(=O)N/N=C/c1cccc(O)c1 | -0.8% | 0.8 | 49.8% | 4.3% | -0.3%
CCN(CC(=O)Nc1ccc2c(c1)OCCO2)C(=O)c1ccc(C)c(S(=O)(=O)N2CCOCC2)c1 | x | 0.7 | 11.3% | u | -20.1%
O=C(NCc1ccc(F)cc1)C1CC(=O)N(Cc2ccco2)C1 (centres undefined) | x | 14.2 | 0.5% | -0.2% | 39.8µM*
CN(C)CCN(C)Cc1ccccc1Sc1cccc2ccccc12 | -14.4% | -75.4* | 13.1µM* | u | 20.5%
COc1cccc([C@@H]2Oc3ccc(OC)cc3/C(=N/O[C@@H](C)c3cn([C@H]4COC[C@H]4O)nn3)[C@@H]2O)c1 | 0.5%[12.9 µM] | x | x | x | x
O=C(CCCN1C(=O)/C(=C/c2cccs2)SC1=S)Nc1ccccn1 | 4.4% | -97.6* | 23.3% | u | 11.3%
O=C(Nc1onc2c1CCCC2)c1ccccc1 | x | 64.0 | x | x | 4.4%
O=C(C[n+]1cc(-c2ccccc2)n2c1CCCCC2)c1ccc(Br)cc1 | 0.5% | -5.6 | 32.5% | 1.65µM* | x
O=C(Cn1c(=O)n(Cc2ccccc2)c(=O)c2ccccc21)NCc1ccco1 | 0.7% | -3.5 | -0.5% | x | 34.4%
Cc1ccc(C)c(C2NC(=O)c3ccccc3N2)c1 (centres undefined) | 8.0% | -67.8* | 24.6% | -13.3% | 0.5%
CCC(C)NC(=O)Nc1ccc(Br)cc1 (centres undefined) | -3.6% | u | u | 14.3%[5.75 µM] | 13.0%
O=C(Nc1csc([N+](=O)[O-])c1)Nc1ccccc1Cl | -9.4% | -66.7* | u | u | -1.4%
Cc1[nH]c(=O)[nH]c(=O)c1NC(=O)c1sc2nc3c(C)cccc3cc2c1N | -14.4% | -26.3 | 4.65µM* | 10.3% | 2.1%
Cc1ccc(NS(=O)(=O)c2ccc(-c3cnc(C4CC4)o3)cc2)cc1 | x | -29.2 | 11.7µM* | 6.9% | 0.7%
COC(=O)c1ccccc1NC(=O)CCC(=O)N1CC(C)Sc2ccccc21 (centres undefined) | x | -25.9 | x | x | 1.2%
CCOC(=O)Nc1cc(=O)c([N+](=O)[O-])c(N)[nH]1 | x | 9.5 | x | x | x
O=C(NCCC(=O)N(Cc1ccco1)Cc1cccs1)c1ccc([N+](=O)[O-])cc1 | x | -20.9 | u | -26.9% | -19.1%
CC1(C)CC(=NOC(=O)c2ccccc2)CC(C)(C)N1O | -16.5% | u | 212.6% | -16.1% | 2.2%
C#CCOCCOCCOCCNc1nc(N2CCN(C(=O)CCCCCCCCCCNC(=O)Cn3cc(CCCCCN)nn3)CC2)nc(N2CCN(C(=O)CCCCCCCCCCNC(=O)[C@H]([C@@H](C)CC)n3cc(CCCCCN)nn3)CC2)n1 | x | x | u | 10.4µM* | 44.7µM*
COc1ccc(OC)c(/C=C/C(=O)N2CCN(S(=O)(=O)c3cc(C)ccc3C)CC2)c1 | x | 0.0 | u | u | -0.8%
COc1cccc(NC(=O)/C=C\c2ccc(Cl)cc2)c1 | -15.5% | x | x | x | x
Cc1c(Cl)cccc1NC(=O)Nc1cc(C(C)(C)C)on1 | -10.5% | -23.5 | u | 10.4µM* | 4.9%
CCCn1nnc(NC(=O)c2ccc(-c3cccc(Cl)c3)o2)n1 | -0.3% | 6.0 | u | 57.6% | -38.9%
CCOC(=O)CCn1c(=S)n(CCC(=O)OCC)c2ccccc21 | 6.3% | -4.7 | 42.5% | 3.7µM* | 3.2%
CCc1nc2sc3c(c2c(=O)n1NC(=O)CCl)CCCC3 | 9.8% | -74.4* | x | 10.7% | 44.7µM*
SMILES | Giardia FBPA inh | HCMV antiviral | Pf growth 96h | Pf growth 48h | Sm TGR block
CC(C)c1cccc(-c2csc(C(C)(O)c3cccc(F)c3)n2)c1 (centres undefined) | x | -26.0 | x | x | x
O=C(Nc1ccccc1)N1CCC2(CC1)CCN(C(=O)c1ccco1)CC2 | 6.0% | x | x | x | x
O=C(Nc1cccc(Cl)c1N1CCOCC1)c1cccnc1Cl | 1.7% | 46.0 | 16.4% | 7.5% | -0.6%
COc1cc([N+](=O)[O-])ccc1NC(=O)CN(C)C | -6.0% | 30.6 | 33.6% | -9.8% | -5.9%
COc1cccc(NC(=O)NCc2ccccn2)c1 | -11.4% | 9.8 | 2.08µM* | 22.8% | 2.2%
CCOc1ccc2nc(NC(=O)CSc3nc4c(c(=O)n(C)c(=O)n4C)n3C(C)C)sc2c1 | 8.2% | -0.9 | 11.7µM* | 0.0% | 0.0%
COc1cccc(C(=O)Nc2cccc(-c3ccc(N4CCOCC4)nn3)c2)c1OC | x | 124.2 | 0.0% | u | -11.9%
CCC(C)CCN1C(N(C)C)=NC[C@@H]1Cc1ccccc1 (some centres undefined) | x | -66.7* | u | u | -1.4%
Cc1ccc(CCNC(=O)CN2C(=O)COc3ccc(S(=O)(=O)N4CCCC4)cc32)cc1 | x | -87.5* | x | x | 7.7%
Cc1[nH]c2ccccc2c1C(=O)C(=O)NC1CC(=O)N(c2ccc(F)cc2)C1 (centres undefined) | x | -20.3 | 3.5% | -34.6% | -6.9%
O=C(Nc1cccc(NC(=O)c2ccco2)c1)c1cccc(Br)c1 | 5.6% | -90.1* | -13.5% | 0.0% | 0.0%
Cc1cc(C(=O)CN2C(=O)NC3(CCCCC3)C2=O)c(C)n1Cc1ccco1 | 0.5% | 62.3 | 4.1% | 55.8% | -11.1%
CCN1/C(=C/c2sc(-c3ccccc3C)c[n+]2C)Sc2ccccc21 | -1.1% | -96.7* | -9.6% | u | 4.2%
Cc1cc(O)c(-c2cc(C(=O)Nc3sc4c(c3C(=O)NCc3ccco3)CCC4)[nH]n2)cc1C | 2.5% | -24.2 | 1.85µM* | 1.17µM* | 7.9%
COc1ccc(C(=O)NCCS(=O)(=O)NCc2ccco2)cc1 | x | 7.6 | 23.4% | -9.6% | 44.7µM*
COC(=O)CC1[C@@]2(C)C[C@@]34OC5(C)OC6(CC[C@@]7(C)C(c8ccoc8)OC(=O)C(C(C)=O)C7[C@]6(O5)C(O)[C@@]3(O)C2O)[C@]14C (some centres undefined) | -8.3% | x | x | x | x
COc1ccc(C)cc1N(C(=O)COc1cccc(F)c1)c1nc2ccccc2s1 | -5.6% | 24.9 | u | 0.738µM* | -4.6%
CCOc1cc(CN2CCN(S(=O)(=O)c3ccc(C)cc3)CC2)ccc1OC | x | -24.3 | x | x | 0.1%
COc1ccccc1NC(=O)C(C)Sc1nnnn1C (centres undefined) | 5.5% | 35.4 | 11.7µM* | 15.2% | 0.0%
O=C(NCC(c1ccco1)N1CCCC1)c1cccc(NS(=O)(=O)c2ccccc2)c1 (centres undefined) | x | -1.7 | u | 10.4µM* | u
O=c1c2cc(N3CCOCC3)ccc2[nH]c(=S)n1Cc1ccco1 | u | 36.8 | x | 8.6% | 8.91µM*
O=C(OCc1nnc(-c2ccc(Cl)cc2)o1)c1ccc(O)cc1 | 6.3% | u | 26.8% | -1.8% | -6.0%
COc1ccc(C2=NOC(C(=O)Nc3cc(C)on3)C2)cc1 (centres undefined) | 0.8% | 51.9 | 9.28µM* | x | -13.2%
